# Hits are enriched below; roughly 10% of the tested compounds scored in any of these assays.
# 3T3 cytotox: cytotoxic compounds in NIH 3T3 cells | NIH 3T3 viability, CellTiter-Glo ATP luminescence, 48-72 h | Potency, µM (highest dose often 96.7 µM), without a hit: at the highest dose activity change, negative = cytotoxicity, hits mostly inhibitors | 94,000 tested, 4.3% active | AID 1345082; note: % is set by controls: 0 for no effect and ±100 for the full control effect; nearly all actives have a fitted effect of over 55% in size
#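 Cytotoxicity is measured as loss of cellular ATP: NIH 3T3 cells (400/well) are exposed to compound for 48 or 72 hr at 37 °C, then CellTiter-Glo luminescence is imaged after 10 min at room temperature.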
# Luciferase inh: blocks purified firefly luciferase enzyme activity; P08659; purified P. pyralis luciferase, luminescence, biochemical; Potency, µM (top dose mostly 115 µM), hits mostly inhibitors; 76,000 tested, 2.5% active; note: % is set by controls: 0 for no effect and ±100 for the full control effect; nearly all actives have a fitted effect of over 65% in size
#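 Cell-free enzyme assay, 10nM P. pyralis luciferase, luciferin and ATP each at 10uM. Inhibition profiled over a 6-point titration, read as luminescence.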
# HEK293 tox: HEK 293 cell cytotoxicity | HEK 293 viability, ATP luminescence (CellTiter-Glo), 48-72 h | AID 1345083 | 94,000 tested, 6.6% active | Potency, µM (top dose mostly 115 µM), without a hit: at the highest dose activity change, negative = cytotoxicity, actives largely listed as inhibitors; note: % is set by controls: 0 for no effect and ±100 for the full control effect; nearly all actives have a fitted effect of over 60% in size
#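 qHTS cytotoxicity; HEK 293, 250 cells/well; compound pinned; 48 or 72 hr, 37 degree Celsius, 5% CO2, 95% humidity; CellTiter-Glo, 10 min RT; luminescence (ATP).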
# GPT2 inh: inhibitors of human GPT2 alanine aminotransferase; Recombinant GPT2, coupled pyruvate oxidase/HRP Amplex Red fluorescence; Q8TD30; 100,000 tested, 0.25% active; AID 1671188; Potency, µM (titrated, usually from 57.7 µM), without a hit: at the highest dose activity change, negative = inhibition, actives largely listed as inhibitors; note: % is set by controls: 0 for no effect and ±100 for the full control effect; nearly all actives have a fitted effect of over 60% in size
# Target sequence (Q8TD30 whole entry, looked up): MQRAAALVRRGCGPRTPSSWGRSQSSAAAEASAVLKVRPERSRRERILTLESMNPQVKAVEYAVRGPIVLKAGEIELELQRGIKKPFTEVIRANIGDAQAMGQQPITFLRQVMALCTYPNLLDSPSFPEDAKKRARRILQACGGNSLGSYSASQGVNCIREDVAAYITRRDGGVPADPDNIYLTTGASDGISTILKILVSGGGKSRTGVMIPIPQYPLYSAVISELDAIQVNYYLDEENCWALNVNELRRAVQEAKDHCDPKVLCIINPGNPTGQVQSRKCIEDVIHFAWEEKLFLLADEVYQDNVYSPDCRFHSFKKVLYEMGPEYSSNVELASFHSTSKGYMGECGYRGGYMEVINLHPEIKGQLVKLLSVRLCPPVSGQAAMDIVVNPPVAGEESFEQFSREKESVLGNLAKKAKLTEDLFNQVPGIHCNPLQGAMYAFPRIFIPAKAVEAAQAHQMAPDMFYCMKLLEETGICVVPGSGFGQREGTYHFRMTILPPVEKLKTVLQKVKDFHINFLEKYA
#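 Fluorescence read-out: pyruvate from GPT2 turnover coupled to pyruvate oxidase, HRP and Amplex Red (0.2mM ThPP, 0.2U/mL PO and HRP, 50uM Amplex final). Substrates 250uM a-KG, 2mM L-alanine; enzyme 10ng/uL; 30 min RT.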
# hNpr1 antagonist: antagonists of human natriuretic peptide receptor Npr1; HEK293 hNpr1 GloSensor cGMP, ANP-stimulated luminescence; Potency, µM (top dose mostly 46.3 µM), inactives show at the highest dose activity change, negative = inhibition, most hits filed as inhibitors; 76,000 tested, 1.6% active; AID 1347048; calls by dose curve; note: % is set by controls: 0 for no effect and ±100 for the full control effect; nearly all actives have a fitted effect of over 60% in size
#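 HEK293 cells stably expressing human Npr1 and cGMP GloSensor pGS-40F, loaded 2 h with 2% GloSensor reagent, given compound 30 min at room temperature. Luminescence read before and 20 min after 0.1 nM hNppA.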
# NPR1 antag cnf: hNpr1 antagonism, confirmation assay. HEK293 hNpr1 cGMP GloSensor luminescence, ANP-stimulated. 1,400 tested, 76% active. Potency, µM (series often up to 57.6 µM), without a hit: at the highest dose activity change, negative = inhibition, hits mostly inhibitors. shares compounds with hNpr1 antagonist; calls by dose curve; note: nearly all actives have a fitted effect of over 70% in size
# Npr2 selectivity: hNpr2 antagonism, selectivity versus Npr1 | shares compounds with hNpr1 antagonist | HEK293 hNpr2 GloSensor cGMP luminescence, CNP-stimulated | Potency, µM (titrated, usually from 57.6 µM), for the others: at the top dose activity change, negative = inhibition, usual class: inhibitors | 1,400 tested, 67% active; calls by dose curve; note: nearly all actives have a fitted effect of over 70% in size
# FLuc counter: counter-screen for Npr1 antagonists: firefly luciferase inhibitors; Potency, µM (doses to about 57.6 µM), inactives show at the highest dose activity change, negative = inhibition, hits mostly inhibitors; 1,400 tested, 0.7% active; AID 1347047; purified FLuc enzyme, luminescence, Km substrate; shares compounds with hNpr1 antagonist; note: 0% is about no effect
# GloSensor ctrl: reduces cGMP signal in GloSensor control cells; shares compounds with hNpr1 antagonist; AID 1347051; Potency, µM (series often up to 57.6 µM), without a hit: top-dose activity change, negative = inhibition, usual class: inhibitors; HEK293 GloSensor cGMP, SNP-stimulated, luminescence; 1,400 tested, 69% active; calls by dose curve; note: % is set by controls: 0 for no effect and ±100 for the full control effect; nearly all actives have a fitted effect of over 70% in size
# Numbers without * were called inactive; i = inactive; ? = inconclusive; / = not tested or not shown; [ ] = remark or other dose. Unless noted, calls come from the whole dose curve; as a rule, active = well fitted curve in the direction sought with a large enough effect; inconclusive = small, poorly fitted or top-dose-only effect, or another doubt; inactive = no such curve, though single readings can be large; an effect the other way counts as inactive or inconclusive. Potency is the fitted concentration of half-maximal effect.
SMILES,3T3 cytotox,Luciferase inh,HEK293 tox,GPT2 inh,hNpr1 antagonist,NPR1 antag cnf,Npr2 selectivity,FLuc counter,GloSensor ctrl
O=C(CN1C(=O)NC(c2ccc(Cl)cc2)C2=C1COC2=O)Nc1ccc(F)c(Cl)c1 (stereo not given),39.8µM*,i,?,?,?,?,?,-5.8%,?
CCN(CC)C(=O)N1CC(Oc2ccc(-c3nc(C)no3)cc2)C1,?,i,?,-4.3%,15.8µM*,24.3µM*,?,0.0%,?
C[S+](=O)([O-])N1CCC(Cn2ccc3c(N4CCOCC4)nc(-c4ccccc4F)cc32)CC1,-33.1%,i,?,-11.2%,-6.8%,/,/,/,/
O=C(c1cc(Cl)ccc1F)N1CCN(C(=O)c2nnn3c2COC(c2ccccc2)C3)CC1 (stereo not given),-27.0%,i,?,2.7%,?,24.3µM*,?,-0.4%,?
O=C1CCC2(CCN(c3nc4ccccc4s3)CC2)CN1Cc1cccnc1,-25.4%,i,?,-26.0%,12.6µM*,17.2µM*,19.3µM*,-4.8%,15.3µM*
COc1ncc(CN2CCC3(CC2)OC(=O)N(Cc2ccccc2)C3(C)c2ccccc2)cn1 (stereo not given),-14.6%,i,?,-5.6%,-1.9%,/,/,/,/
O=C1OCC2=C1C(c1ccc(Cl)cc1)NC(=O)N2CC(=O)N1CCC(Cc2ccccc2)CC1 (stereo not given),?,i,28.2µM*,i,12.6µM*,19.3µM*,24.3µM*,-1.2%,19.3µM*
Cc1ccccc1-c1cnc2[nH]cc(CC(=O)NC3CC3)c2c1,?,i,?,-3.6%[88.5 µM],14.1µM*,12.5µM*,17.7µM*,12.7%[86.2 µM],12.5µM*
C#CCNC(=O)CC[C@H]1CNC(=O)[C@@H]2[C@@H](CCN2Cc2ncc[nH]2)N1C,-12.7%[138 µM],i,-1.7%[172 µM],?,0.1%[70.6 µM],/,/,/,/
COc1cccc(-c2cc(C3CCN(C(=O)c4ccc(Br)cc4)CC3)[nH]n2)c1,?,i,?,4.9%,?,27.3µM*,?,2.9%,?
CC1=C[C@@H](CC#N)[C@H](C(C)C)C[C@H]1CC(=O)N(C)Cc1cccnc1,-31.5%[138 µM],i,?,-1.4%[88.5 µM],-23.4%[70.6 µM],/,/,/,/
COc1ccc(-c2nccn3cc(C(=O)NCc4ccc(OC)c(OC)c4)nc23)cc1,-25.5%,i,?,i,12.6µM*,19.3µM*,15.3µM*,0.1%,2.8%
Cc1cc(C2CCCN2C(=O)c2cc(F)cc(F)c2)on1 (stereo not given),-17.1%,i,-13.9%,i,-0.3%,/,/,/,/
O=C(Nc1ccc(Cl)cc1)c1nc2c(o1)CCN(Cc1ccncc1)CC2,?,i,?,0.2%[88.5 µM],1.26µM*,3.53µM*,3.53µM*,-22.2%[86.2 µM],3.53µM*
CC1=C[C@@H](CO)[C@H](C(C)C)C[C@H]1CC(=O)NCc1ccc(C#N)cc1,-28.5%[138 µM],i,?,-23.1%[88.5 µM],-8.7%[70.6 µM],/,/,/,/
CCCCCCCCCCCCCCC[C@H](O)[C@H](N)CO,/,/,/,4.0%,/,/,/,/,/
Cc1oc(C(O)c2ccccc2F)nc1C(=O)Nc1ccccc1 (stereo not given),?,?,?,3.6%[88.5 µM],-29.5%[70.6 µM],/,/,/,/
COc1ccc([S+](=O)([O-])N2CCC3(CC2)OCCN(c2ccc(F)cc2)C3=O)cc1,?,i,?,-12.9%[88.5 µM],?,31.4µM*,?,-1.6%[86.2 µM],31.4µM*
Cc1nsc(NC(=O)NC23CC4CC(C2)CC(C(C)C)(C4)C3)n1,?,i,31.6µM*,-2.6%,12.6µM*,30.6µM*,27.3µM*,-6.4%,?
CNC(=O)c1cccc(-c2cnc3[nH]cc(CC(=O)N(C)c4ccccc4)c3c2)c1,20µM*,i,44.7µM*,2.5%[88.5 µM],28.2µM*,35.3µM*,35.3µM*,-23.2%[86.2 µM],39.6µM*
O=C(Cc1ccc2c(c1)OCO2)N1CCNc2cnc(Nc3cccc(F)c3)nc2C1,?,i,?,2.1%[88.5 µM],39.8µM*,35.3µM*,35.3µM*,6.1%[86.2 µM],35.3µM*
CNC(=O)c1cccc(NC(=O)c2nc(C(O)c3ccccc3F)oc2C)c1 (stereo not given),?,i,79.4µM*,-1.5%[88.5 µM],35.5µM*,31.4µM*,31.4µM*,1.8%[86.2 µM],31.4µM*
Cc1ccc(NC(=O)Cn2c(C)cc3nc4n(c(=O)c32)CCCC4)cc1,-11.2%,i,-2.5%,i,1.6%,/,/,/,/
COc1ccccc1CN1CCCn2nc(C)c(-c3ccccc3C(N)=O)c21,?,i,22.4µM*,-13.1%[88.5 µM],14.1µM*,12.5µM*,31.4µM*,1.0%[86.2 µM],9.94µM*
Cc1ccc(Cl)cc1NC(=O)c1cnc(-c2ccccc2)nc1-c1ccncc1,?,i,-31.1%,i,?,?,?,39.1%,-23.8%
SMILES,3T3 cytotox,Luciferase inh,HEK293 tox,GPT2 inh,hNpr1 antagonist,NPR1 antag cnf,Npr2 selectivity,FLuc counter,GloSensor ctrl
COCCCN1C(=O)CC[C@H]2CN(C(=O)c3ccc(CN)cc3)CC[C@H]21,-4.9%,i,-21.4%,i,6.1%,/,/,/,/
COc1ccc(C(=O)NCCc2noc(-c3ccccc3)n2)cc1F,?,i,?,-24.5%,?,?,-16.9%,1.2%,6.8%
CCc1ccc(C(=O)N2CCC(Cc3nc(-c4cccc(OC)c4)no3)CC2)cc1,39.8µM*,i,22.4µM*,i,3.98µM*,9.68µM*,13.7µM*,1.8%,12.2µM*
COc1ccc(CN2CC3(CCN(S(=O)(=O)c4ccccc4Cl)CC3)C2=O)cc1,?,i,?,i,-19.6%,/,/,/,/
O=C(NCc1ccccc1)[C@@H]1Cc2nc[nH]c2CN1Cc1ccc(Cl)cc1,?,i,?,i,-11.3%[70.6 µM],/,/,/,/
O=C(Nc1ccc(Cl)cc1)c1nc2c(o1)CCN(Cc1ccc3cn[nH]c3c1)CC2,?,i,44.7µM*,-12.7%[88.5 µM],0.562µM*,3.53µM*,3.96µM*,-2.8%[86.2 µM],3.96µM*
CC(C)(C)OCC1CN(Cc2cccs2)[S+](=O)([O-])c2cccnc2O1 (stereo not given),?,/,-25.8%[57.5 µM],i,/,/,/,/,/
